Data taken from PubChem BioAssay (Tox21).
Inconclusive results are not listed. Entries that show only a call come without a potency. Calls of active or inactive are those of the source. The call rests on the fitted dose curve.

Assay: p53 small molecule agonists, cell-based qHTS assay with rat liver microsomes: qHTS cell viability counter screen (AID 1963580); further: nearly all actives have a fitted effect of over 45% in size
Conditions: p53RE-bla HCT-116 + rat microsomes, ATP viability, 16 h; series mostly up to 66 µM
From the text: National Center for Advancing Translational Sciences [NCATS]
Division of Preclinical Innovation [DPI]
U.S. Environmental Protection Agency [EPA]
National Institutes of Environmental Health Sciences [NIEHS]
National Toxicology Program [NTP]
U.S. Food and Drug Administration [FDA]
p53, a tumor suppressor protein, is activated following cellular insult, including DNA damage and other cellular stresses. The activation of p53 regulates cell fate by inducing DNA repair, cell cycle arrest, apoptosis, or cellular senescence. The activation of p53, therefore, is a good indicator of DNA damage and other cellular stresses. The CellSensor p53RE-bla HCT-116 cell line contains a stably integrated beta-lactamase reporter gene under control of the p53 response elements. The activation of the reporter gene under culture conditions can be detected by fluorescence intensity. This cell line was used to screen the Tox21 10K compound library in the condition of presence of rat liver microsomes and to identify agonists that activate the p53 signaling pathway after in vitro metabolic activation (Ooka et al., Archive of Toxicology 96:1975-1987, 2022). The cytotoxicity of the Tox21 compound library against the p53 RE-bla HCT-116 cell line was tested in parallel by measuring the intra cellular ATP content in the same wells.
Tox21 Assay Protocol Summary:
The p53RE-bla cells were dispensed at 4,000cells/3ul/well in 1536-well black-clear bottom plates. After the assay plates were incubated at 37 C, 5% CO2 incubator for 5 hours, 23 nL of compounds dissolved in DMSO, positive controls or DMSO only was transferred to the assay plate. Following compound addition, 3 uL of rat liver microsomes (Molecular Toxicology, Boone, NC) at final concentration of 0.5 mg/mL and 1uL of B-Nicotinamide adenine dinucleotide 2'-phosphate (NADPH) at final concentration of 0.5 mg/mL were transferred to the assay plate. The plates were incubated at 37 C for 16 hours. 1 uL of LiveBLAzer detection mixture was added to each well and the plates were incubated at room temperature in the dark for 2 h. Fluorescence intensity at 460 and 530 nm emission and 405 nm excitation were measured by an Envision plate reader. For cell viability readout that measures cytotoxicity, 4 ul/well of CellTiter-Glo reagent was added into the assay plates using a Flying Reagent Dispenser. After 30 min incubation at room temperature, the luminescence intensity in the plates was measured using a ViewLux plate reader.
Potency means the concentration at half of the fitted maximal effect.

SMILES | Potency | activity change, negative = cytotoxicity
COc1ccc(C2C(=O)c3ccccc3C2=O)cc1 | inactive | 
Cc1occc1C(=O)Nc1ccc(C(=O)N2CCC(F)(F)/C(=C\C(=O)N3CCC(N4CCCCC4)CC3)c3ccccc32)cc1 | inactive | 
C/C(=N\O)c1ccc(OCC(=O)N2CCCCC2)cc1 | inactive | 
c1cc[nH]c1 | inactive | 
CC(C)NCCCC1(C(N)=O)c2ccccc2-c2ccccc21 | inactive | 
CC(C)COC(=O)c1ccccc1 | inactive | 
CC1=NS(=O)(=O)c2cc(Cl)ccc2N1 | inactive | 
Cc1cccc(C)n1 | inactive | 
CCCOc1ccccc1-c1nc2n[nH]nc2c(=O)[nH]1 | inactive | 
O=C(O)CC(C(=O)O)S(=O)(=O)O (stereo not given) | inactive | 
CCCCCc1ccc(N)cc1 | inactive | 
C[C@H]1NCc2cc(-c3ccc4c(=O)c(C(=O)O)cn(C5CC5)c4c3OC(F)F)ccc21 |  | 2.66% [at 13.5 µM] (inactive)
CCCCCCCCCCCCc1ccc(O)cc1 | 40.8 µM (active) | 
Cc1cnc(C)c(C)n1 | inactive | 
O=C(O)c1ccccc1C(=O)Nc1ccc(S(=O)(=O)Nc2nccs2)cc1 | inactive | 
COc1cc2c3cc1Oc1cc(ccc1O)C[C@@H]1c4c(cc(OC)c(O)c4Oc4ccc(cc4)C[C@@H]3N(C)CC2)CC[N+]1(C)C | inactive | 
OC[C@@H](O)C(O)[C@@H](O)CO (stereo not given in full) | inactive | 
O=C(O)c1cc(-c2ccc(F)cc2F)ccc1O | inactive | 
C[C@@H]1CN(c2c(F)c(N)c3c(=O)c(C(=O)O)cn(C4CC4)c3c2F)C[C@H](C)N1 |  | 3.67% [at 13.5 µM] (inactive)
C=CC(=O)OCCCl | inactive | 

SMILES | Potency | activity change, negative = cytotoxicity
COC(=O)C1=C(C)NC(C)=C(C(=O)OCCN2CCN(C(c3ccccc3)c3ccccc3)CC2)C1c1cccc([N+](=O)[O-])c1 (stereo not given) | inactive | 
Cc1c(NC(C)C)c(=O)n(-c2ccccc2)n1C | inactive | 
NS(=O)(=O)c1cc(-c2nn[nH]n2)c(NCc2cccs2)cc1Cl | inactive | 
ON=C1CCCC1 | inactive | 
Nc1c(Cl)cc(Cl)cc1Cl | inactive | 
CCOCC(O)COc1ccc(NC(=O)CC[S+](C)C)cc1 (stereo not given) | inactive | 
COCCO | inactive | 
Cc1c(C)c2c(c(C)c1O)CC[C@@](C)(CCC[C@H](C)CCC[C@H](C)CCCC(C)C)O2 | inactive | 
CC1CCC(C(C)CS)CC1S (stereo not given) | inactive | 
COc1ccc2sc(C(=O)Nc3nnn[nH]3)c(OC(C)C)c2c1 | inactive | 
Oc1ccc(C2CNCCc3c2cc(O)c(O)c3Cl)cc1 (stereo not given) | inactive | 
CNC(=O)N(c1ccccc1)c1ccccc1 | inactive | 
CC1(C)S[C@@H]2[C@H](NC(=O)Cc3ccccc3)C(=O)N2[C@H]1C(=O)O (tested in a mixture with another compound) | inactive | 
CN[C@@H]1[C@H](O)[C@H](NC)[C@H]2O[C@@]3(O)C(=O)C[C@@H](C)O[C@H]3O[C@@H]2[C@H]1O | inactive | 
O=C(O)Cc1cn(-c2ccccc2)nc1-c1ccc(Cl)cc1 | inactive | 
CCCCCCCCCCCCCC=O |  | 0.418% [at 5.99 µM] (inactive)
Cc1cccc(N(C)C(=S)Oc2ccc3c(c2)CCC3)c1 | inactive | 
Nc1cc(C(F)(F)F)ccc1S | inactive | 
O=C(c1ccc(O)cc1)c1ccc(Cl)cc1 | inactive | 
O=C1[C@H]2CCCC[C@H]2C(=O)N1CCCCN1CCN(c2nsc3ccccc23)CC1 | inactive | 
